# From PubChem BioAssay
# ALDH1A1 block: inhibitors of human aldehyde dehydrogenase 1A1 | Potency, µM (series often up to 75.3 µM), without a hit: at the highest dose activity, negative = inhibition, actives largely listed as inhibitors | Purified ALDH1A1, NADH fluorescence, propionaldehyde substrate | P00352 | 220,000 compounds, 7.3% hits; active = well fitted inhibition curve with a large enough effect, not every such curve was filed as active; inconclusive = small, poorly fitted or top-dose-only effect, or another doubt; inactive = no such curve, though single readings can be large or run the other way;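 also: potency is read from the fitted curve at half-maximal effect; plate controls were no enzyme wells and a reference inhibitor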
# JMJD2E inh: JMJD2E (human) inhibition; B2RXH2; JMJD2E catalytic domain, FDH-coupled NADH fluorescence (FDH is formaldehyde dehydrogenase); Potency, µM (top dose mostly 57.1 µM), for inactives: at the highest dose activity change, negative = inhibition, hits mostly inhibitors; 230,000 compounds, 1.6% hits; AID 2147; active = well fitted inhibition curve with a large enough effect, not every such curve was filed as active; inconclusive = small, poorly fitted or top-dose-only effect, or another doubt; inactive = no such curve, though single readings can be large or run the other way;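 also: potency is read from the fitted curve at half-maximal effect; 0% = wells with enzyme and -100% = buffer wells without enzyme; nearly all actives have a fitted effect of over 50% in size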
# HttQ103 aggreg: mutant huntingtin aggregation inhibition; PC12 HttQ103-GFP aggregates, Acumen cytometry, 40 h; Potency, µM (top dose mostly 46.1 µM), for inactives: at the top dose activity change, negative = inhibition, usual class: inhibitors; 220,000 compounds, 1.1% hits; AID 1688; also: potency is read from the fitted curve at half-maximal effect; % is scaled to controls: 0 for no effect and ±100 for the full control effect; nearly all actives have a fitted effect of over 60% in size
#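 PC12/HTTQ103-GFP, ecdysone-inducible; teb 100 nM; cpd qHTS titration; GFP aggregates read on laser cytometer, Ex 488/Em 500-530 nm.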
# CBFb-RUNX1 inh: inhibitors of human CBF-beta and RUNX1 interaction. Q01196+Q13951. AlphaScreen CBFb-His/RUNX1-biotin binding, biochemical. Potency, µM (titrated, usually from 59.8 µM), for inactives: at the highest dose activity, negative = inhibition, usual class: inhibitors. 230,000 tested, under 10 active. AID 1477; also: % of control where 0% means no effect
#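 Bead-based AlphaScreen assay; binding partners His-tagged CBF-beta and biotinylated RUNX1 at 30 nM each. Compound exposure 15 min after a 20-min protein preincubation; bead step 90 min; all steps at room temperature.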
# HTT ATP protect: Huntington cell model cytoprotection by ATP luminescence; AID 1471; PC12 HTT-Q103 induced, cytoprotection, ATP luminescence, 40 h; 230,000 compounds, 0.14% hits; Potency, µM (top dose mostly 56.4 µM), for the others: cytoprotection (ATP increase), most hits filed as activators; also: potency is read from the fitted curve at half-maximal effect; % of control where 0% means no effect; nearly all actives have a fitted effect of over 45% in size
#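 Cells were plated at 1500 per well in phenol red-free DMEM with 5% equine and 5% calf serum. Tebufenozide (100 nM final) and compounds were added, then ATPlite reagent, and luminescence was read.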
# HPGD block: blocks human HPGD enzyme activity | P15428 | purified HPGD, NADH fluorescence kinetic, PGE2 substrate | Potency, µM, for inactives: top-dose activity change, negative = inhibition, most hits filed as inhibitors | 150,000 compounds, 4.3% hits; active = well fitted inhibition curve with a large enough effect, not every such curve was filed as active; inconclusive = small, poorly fitted or top-dose-only effect, or another doubt; inactive = no such curve, though single readings can be large or run the other way; also: potency is read from the fitted curve at half-maximal effect; % is scaled to controls: 0 for no effect and ±100 for the full control effect
# Target sequence (P15428 whole entry, looked up): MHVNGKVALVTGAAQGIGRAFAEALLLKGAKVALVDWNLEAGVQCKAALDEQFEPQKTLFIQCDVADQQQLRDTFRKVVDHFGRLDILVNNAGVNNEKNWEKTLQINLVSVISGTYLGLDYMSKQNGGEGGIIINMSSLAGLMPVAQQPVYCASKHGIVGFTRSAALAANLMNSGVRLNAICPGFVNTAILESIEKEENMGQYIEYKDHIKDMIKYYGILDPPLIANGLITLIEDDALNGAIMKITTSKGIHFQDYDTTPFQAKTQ
#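 20 nM HPGD preincubated 15 min at room temperature with compound in 50 mM Tris-HCl pH 8, 0.01% Tween 20. Started with 1 mM NAD+ and 30 uM prostaglandin E2; NADH fluorescence (360/450 nm) read 5 times over 30-s intervals, last minus first.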
# An asterisk follows results filed as active; i = inactive; ? = inconclusive; / = no result shown; [ ] = dose if it differs, or a comment. The list is not random: actives were taken first. Their share in the collection is about 9.8%. Unless noted, calls follow the shape of the dose curve; as a rule, active = well fitted curve in the direction sought with a large enough effect; inconclusive = small, poorly fitted or top-dose-only effect, or another doubt; inactive = no such curve, though single readings can be large; an effect the other way counts as inactive or inconclusive.
SMILES,ALDH1A1 block,JMJD2E inh,HttQ103 aggreg,CBFb-RUNX1 inh,HTT ATP protect,HPGD block
CC(CCc1ccccc1)NC(=O)c1ccco1 (configuration not stated),0%,0%,-16%,5%,-1%[10 µM],-17%
O=C(NCc1cccnc1)/C(=C/c1ccc(-c2cccc(Cl)c2)o1)S(=O)(=O)c1ccccc1,13µM*,i,?,-10%,-87%,-20%
CCc1ccc(NC(=O)C2CC(=O)Nc3ncnn32)cc1 (configuration not stated),25µM*,0%,16%,0%,-24%[10 µM],-9%
Cn1c(=O)c2c(nc(CN3CCOCC3)n2CCc2ccccc2)n(C)c1=O,7.1µM*,-3%,14%,0%,-2%,-5%
Cc1cccc(NC(=O)CSc2nnc(-c3ccco3)n2CC2CCCO2)n1 (configuration not stated),?,-3%,-18%[9.22 µM],10%,-2%[10 µM],/
COc1ccccc1C1CCN(C(=O)c2ccco2)CC1,/,-21%,25%[9.22 µM],-1%,10%[10 µM],/
CCC1(C(=O)OC)NC(c2ccco2)C2C(=O)N(c3ccc(F)cc3)C(=O)C21 (configuration not stated),18µM*,-32%,-11%[9.22 µM],6%,-2%[10 µM],/
Cc1ccc(-c2nn(-c3ccccc3)cc2C(=O)O)o1,?,?,12%,?,-14%,/
Cc1cccc(OCC(=O)Nc2ccc(S(=O)(=O)Nc3cc(C)nc(C)n3)cc2)c1,?,0%,20%[9.22 µM],2%,-3%[10 µM],/
COc1ccccc1-n1c(SCC(=O)NCc2ccc3c(c2)OCO3)nc2cc([N+](=O)[O-])ccc21,1.1µM*,?,8%,?,-3%[10 µM],-18%
Cc1nn(-c2ccccc2)nc1-c1nnc(-c2ccc(C(F)(F)F)cc2)o1,/,4%,11%[9.22 µM],-5%,19%[10 µM],/
COc1cc(NC(=O)C2CCCO2)c(OC)cc1Cl (configuration not stated),1%,0%,2%,-10%,-2%[10 µM],-3%
COc1ccc(COC(=O)N/N=C2/C[C@@H](O)[C@@H](O)[C@@H]3[C@@H]4C(=O)N(Cc5ccccc5)C(=O)[C@H]4CC[C@@H]23)cc1,9%[13.5 µM],/,/,-16%[13.1 µM],-7%[10 µM],/
COC(=O)CC1Oc2cc3oc4c(c3cc2O1)C(=O)CC(C)(C)C4 (configuration not stated),10µM*,-16%,/,10%,-45%,25µM*
CCCN1C(=O)COc2ccc(-c3n[nH]c(=O)c4ccccc34)cc21,9%,2%,?,5%,-2%,/
COc1ccc(C(C)=O)cc1COC(=O)c1cnc(Cl)c(Cl)c1,1.4µM*,-4%,16%,10%,-2%,/
Cc1cc(C(C#N)c2ccccc2F)n2ncnc2n1 (configuration not stated),16µM*,6%,0%[9.22 µM],0%,4%[10 µM],/
Cc1ccc(NC(=O)Cn2cccc2)c(C)c1,-1%,0%,22%,5%,-4%,2.2µM*
CC(/C=C/C=C(C)/C=C/C(=O)O)=C\C=C\C=C(C)\C=C\C=C(C)\C=C\C(=O)O,32µM*,/,/,/,-3%,-21%
COCC(=O)N1CCC[C@@]2(CCN(C(=O)Nc3cccc(C#N)c3)C2)C1,-15%,/,/,/,?,-10%
COc1ccc(C(=O)Nc2ccc3c4c(cccc24)CC3)cc1,-6%,8%,3%,6%,-30%,-20%
CCn1cc(C2=NOC(C(=O)Nc3cccc(C(C)=O)c3)C2)c(C)n1 (configuration not stated),3%,-6%,0.79µM*,-1%,8%[10 µM],-11%
O=C(O)c1ccccc1C(=O)NCC(O)COc1ccc(Cl)cc1 (configuration not stated),/,-3%,-16%[9.22 µM],1%,23%[10 µM],/
Cc1ccc(NC(=O)Nc2ccc(C(=O)N3CCOCC3)cc2)cc1,8%,1%,-17%,3%,1%,-27%
Cc1cc(=O)[nH]c(SCC(=O)N2CCCc3ccccc32)n1,-1%,-6%,25%,1%,30%[10 µM],-9%
CCOC(=O)c1c(NC(=O)CSc2nnc(-c3cccnc3)n2Cc2ccco2)sc(C)c1C,25µM*,-3%,-20%,-13%,-7%[10 µM],-21%
CC(C)CCOc1cccc(C2c3c(oc4ccccc4c3=O)C(=O)N2CCCN2CCOCC2)c1 (configuration not stated),/,/,/,/,-22%,/
